KCNQ2 inh: blocks the rat KCNQ2 potassium channel; O88943; CHO-K1 KCNQ2, FluxOR thallium flux, 20 min; stronger effect = lower value; B-score at 10 µM; 310,000 tested, 1.1% active;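 active = fluorescence ratio B-score at most minus 3 library SDs, with starting brightness B-score within 2 library SDs, cut at about -5.5 in these data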
Target sequence (O88943 whole entry, looked up): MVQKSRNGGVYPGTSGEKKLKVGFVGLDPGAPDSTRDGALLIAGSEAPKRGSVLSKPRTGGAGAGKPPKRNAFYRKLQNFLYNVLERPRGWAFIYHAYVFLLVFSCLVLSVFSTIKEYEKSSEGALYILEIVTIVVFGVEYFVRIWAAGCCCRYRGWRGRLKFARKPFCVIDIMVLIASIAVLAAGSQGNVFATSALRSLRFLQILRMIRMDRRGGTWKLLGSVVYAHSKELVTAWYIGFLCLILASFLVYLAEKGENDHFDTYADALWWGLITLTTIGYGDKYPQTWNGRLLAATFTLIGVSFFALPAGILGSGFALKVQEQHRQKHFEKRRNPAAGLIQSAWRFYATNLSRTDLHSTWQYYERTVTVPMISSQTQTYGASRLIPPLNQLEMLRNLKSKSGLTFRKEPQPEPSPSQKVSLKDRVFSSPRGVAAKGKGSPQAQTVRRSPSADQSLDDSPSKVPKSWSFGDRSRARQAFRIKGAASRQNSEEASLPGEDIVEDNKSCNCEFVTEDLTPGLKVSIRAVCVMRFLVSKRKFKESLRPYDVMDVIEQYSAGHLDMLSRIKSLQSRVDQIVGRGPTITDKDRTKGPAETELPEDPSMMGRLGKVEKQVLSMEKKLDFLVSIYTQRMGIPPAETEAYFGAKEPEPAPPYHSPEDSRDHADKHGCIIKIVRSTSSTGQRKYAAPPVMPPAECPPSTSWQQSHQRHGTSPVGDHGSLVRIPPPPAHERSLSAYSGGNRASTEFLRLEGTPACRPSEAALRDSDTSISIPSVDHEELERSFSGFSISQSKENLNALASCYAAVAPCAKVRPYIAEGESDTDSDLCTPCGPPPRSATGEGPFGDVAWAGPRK
KCNQ2 pot: potentiators of rat KCNQ2 potassium channel; B-score at 10 µM; O88943; CHO-K1 KCNQ2, FluxOR thallium flux fluorescence; stronger effect = higher value; AID 2239; 310,000 tested, 0.54% active;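 active = fluorescence ratio B-score at least 3 SD of library B-scores, with initial fluorescence B-score within 3 of them, cut at about 5.3 in these data; same plate scores as AID 2156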;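 note: B-score of peak minus minimum over baseline fluorescence ratio after K+ and Tl+ stimulus; positive B-score means potentiation of KCNQ2 with more thallium influx and brighter signal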
* = called active by the depositor; i = inactive; nt = not tested or not shown. Sampled rows, rich in hits. Any-hit rate of the full collection: about 1.6%.

SMILES	KCNQ2 inh	KCNQ2 pot
COc1cccc(-n2c(CN3CCN(c4cccc(C)c4)C(C)C3)nc3ccc([N+](=O)[O-])cc3c2=O)c1 (stereo unspecified)	-5.8*	-5.8
C/C(N)=C(/C#N)C(=O)CSc1nc2ccccc2c(=O)n1Cc1ccc(C)cc1	i	nt
CN(c1ccccc1)S(=O)(=O)c1cccc(C(=O)Nc2nn[nH]n2)c1	i	0.08
CC(=O)c1ccc(N2CCN(C(=O)C3CCN(S(=O)(=O)c4cccs4)CC3)CC2)cc1	i	nt
COCCNC(=O)C1CC(c2cccc([N+](=O)[O-])c2)=NO1 (stereo unspecified)	i	nt
Cc1cccc(NC(=O)C2NC(=O)CC2c2ccccc2)c1C (stereo unspecified)	i	0.99
N[C@@H](Cc1ccccc1)C(=O)N1CCC(C(=O)N[C@@H](CCC(=O)O)C(=O)O)CC1	i	1.3
CCC(=NCc1ccccc1)c1c(C(F)(F)F)[nH]n(-c2nc3ccccc3s2)c1=O	i	nt
CC1CC(=O)N(CC(=O)Nc2ccccc2F)c2ccccc2S1(=O)=O (stereo unspecified)	i	nt
Cc1c(/C(O)=C2/C(=O)C(=O)N(CCN3CCOCC3)C2c2ccccn2)cnn1-c1ccccc1 (stereo unspecified)	i	nt
Cc1cccc(C(=O)CC(=O)c2cc(Cl)ccc2O)c1	i	0.16
O=C(NC(=S)Nc1ccc(Cl)cc1)c1ccccc1	i	nt
Cc1cccc(C)c1NC(=O)c1c(-c2ccccc2)noc1C	-5.7*	-5.7
Cc1ccccc1NC1=NC(=S)N(c2ccccc2)C12CCCCC2	i	5.5*
CSCCC(NC(=O)c1cccc(C)c1)C(=O)Nc1sccc1C(N)=O (stereo unspecified)	i	nt
CN1CCN(C2=C(Cl)C(=O)C(c3cnc(N4CCCCC4)s3)=C(Cl)C2=O)CC1	-9*	-9
CCc1nc(N2CCCCC2C)c2oc3ccccc3c2n1 (stereo unspecified)	-7.5*	-7.5
COc1ccc(NC(=O)c2c(NC(=O)CNCc3ccco3)sc3c2CCC3)cc1	i	nt
Cc1ccc(C(=O)Oc2cccnc2)cc1[N+](=O)[O-]	i	6.1*
CCOc1c(Cl)cc(/C=C/C(=O)N(CC)CC(=O)NCc2cccs2)cc1OC	i	nt
COc1ccc(CNC(=O)CCCC(=O)n2nc(C)c3ccccc32)cc1	i	0.18
CC(=O)Nc1ccc(NC(=O)C(C)c2cccc(C(=O)c3ccccc3)c2)cc1 (stereo unspecified)	i	0.37
Cc1ccc(C(=O)Nc2ccccc2-c2ccccc2)cc1S(=O)(=O)Nc1cccc(C)c1C	-7.9*	-7.9
O=C(NC(=S)N(CCc1ccccc1)CCc1ccccc1)c1ccco1	i	16*
CS(=O)(=O)c1ccc(C(=O)NC2CCCc3ccccc32)cc1 (stereo unspecified)	i	1.5
SMILES	KCNQ2 inh	KCNQ2 pot
COc1ccc(CN(C(=O)c2cc(=O)c3cc(C)cc(C)c3o2)C2CCS(=O)(=O)C2)cc1 (stereo unspecified)	i	0.92
CCc1ccc(OCC(=O)N2CCN(c3ccccn3)CC2)c(Br)c1	i	0.22
CS(=O)(=O)N(Cc1ccccc1Cl)c1ccc(C(=O)NCc2ccccn2)cc1	i	1.2
N#Cc1c(-c2ccccc2F)cc(C2CC2)nc1SCC(=O)c1cccs1	i	12*
COc1ccc(NC(=O)N(Cc2cccnc2)Cc2ccccc2Cl)c(OC)c1	-5.8*	-5.8
COc1ccc(N2CC(C(=O)N3CCN(C(=O)c4ccco4)CC3)CC2=O)cc1 (stereo unspecified)	i	1.4
COc1ccccc1/C=C(/CC(=O)NCc1ccc(F)cc1)c1nc2ccccc2s1	-6.8*	-6.8
O=C1c2cccc3c([N+](=O)[O-])ccc(c23)C(=O)N1c1ccc(Cl)cn1	-7*	-7
Cc1ccc(S(=O)(=O)NCC2COc3ccccc3O2)cc1 (stereo unspecified)	i	nt
CCOC(=O)Cc1csc(NC(=O)C(NC(=O)C2CCC(C)CC2)C(C)C)n1 (stereo unspecified)	i	1.2
CN(C)c1ccc(/C=N/N2C(=S)SC(C)(C)C2N(O)C(=O)Nc2ccc([N+](=O)[O-])cc2)cc1 (stereo unspecified)	-6.8*	-6.8
OC1CN=C2CCCc3c2n(c2ccc(Cl)cc32)C1 (stereo unspecified)	i	nt
O=C(CCNC(=O)C1CCN(S(=O)(=O)c2ccc(F)cc2)CC1)NCc1cccc(Cl)c1	i	0.04
CS(=O)(=O)N(CC(=O)N1CCc2ccccc2C1)Cc1ccc(Cl)cc1	-6*	-6
O=c1c(Cc2c(F)cccc2Cl)c(O)ccn1C1CCCCCC1	-7.8*	-7.8
CN(C)C(=O)c1ccc(NC(=O)CN2C(=O)NC3(CCCc4ccccc43)C2=O)cc1 (stereo unspecified)	i	nt
O=C(NCC1CCCO1)C1CCN(C(=O)c2ccc(Br)cc2)CC1 (stereo unspecified)	i	1.6
CC(C)(C)n1nc2c(c1NC(=O)Cc1cccs1)CSC2	i	9.5*
OCCN1CCN(CCCN2c3ccccc3Sc3ccc(Cl)cc32)CC1	i	nt
CN(C(=O)CC1C(=O)NCCN1Cc1ccc(F)c(F)c1)C1CCCCC1 (stereo unspecified)	i	nt
O=C1/C(=C\c2ccncc2)CCc2ccccc21	i	nt
O=C(c1ccc2c(c1)OCCCO2)c1cccs1	i	2.1
CCOc1ccc(C2C(C#N)=C(N)Oc3cc(C)n(CCN(C)C)c(=O)c32)cc1OCC (stereo unspecified)	i	0.41
N#C/C(=C/c1ccc(N2CCCCCC2)o1)c1ccc(F)cc1	-7*	-7
CC1CC(C)(C)NC(=S)N1CC(=O)NCc1ccc2c(c1)OCO2 (stereo unspecified)	i	0.22
SMILES	KCNQ2 inh	KCNQ2 pot
COC(=O)c1sccc1NC(=O)c1c(C)c(-c2cccc(Cl)c2)nc2ccccc12	-5.7*	-5.7
CCCNC(=O)Cc1ccsc1	-7.8*	-7.8
CC(C)CC(=O)/C=C/n1c(=S)oc2ccccc21	i	0.78
CCOc1nc2cnccc2n(CC(=O)Nc2c(C)cccc2CC)c1=O	i	1.6
CCCCC(=O)Nc1ccc(C(N)=O)cc1	i	0.4
COc1ccc(-c2nc(N)ncc2-c2ccccc2OC)c(O)c1	i	3.1
CCc1c(C)sc(NC(=S)N2CC(C)OC(C)C2)c1C(=O)OC (stereo unspecified)	i	nt
COCCN(C(=S)Nc1ccc(OC)cc1)C(C)c1cccs1 (stereo unspecified)	i	1.4
O=C(CSc1nnc(Cc2cccs2)n1Cc1ccco1)Nc1ccc(Br)cc1	-6.7*	-6.7
CN(C)c1ccc(C(=O)Nc2ccc(O)c3c(=O)cc(-c4ccccc4Cl)oc23)cc1	-5.8*	-5.8
O=C(COc1ccc([N+](=O)[O-])cc1)N(Cc1ccccc1)Cc1ccccc1	-5.8*	-5.8
CC(C)CC(=O)Nc1ccc(C(=O)COC(=O)C2CCC2)cc1	i	nt
CC1CN(CC(O)COc2ccc(C#N)cc2)CCN1CC(O)COc1ccc(C#N)cc1 (stereo unspecified)	i	nt
Cc1cccc(N2CCN(C(=S)NCCc3ccccc3)CC2)c1C	i	nt
CN(CCC#N)C(=S)NC(=O)c1ccc(S(=O)(=O)N2CCOCC2)cc1	i	nt
CCOc1ccccc1NC(=O)Cn1c(=O)n(-c2ccc(OC)cc2OC)c(=O)c2c(C)c(C(=O)N(CC)CC)sc21	i	nt
Cc1nnc(SCC(=O)Nc2nc(-c3ccc(F)cc3)cs2)[nH]c1=O	i	nt
COc1ccccc1NC(=O)N1CCCC(c2nc3c(nnn3Cc3ccc(C)cc3)c(=O)[nH]2)C1 (stereo unspecified)	-6.2*	-6.2
CN(Cc1ccccc1)C1CCN(Cc2ccccc2[N+](=O)[O-])CC1	i	nt

Screening results: PubChem BioAssay, Johns Hopkins Ion Channel Center
